According to PubChem BioAssay (NCATS):
Records with an inconclusive call do not appear. Activity calls are given as the source filed them. The call rests on the fitted dose curve; in most records, active means well fitted inhibition curve with a large enough effect; inconclusive means small, poorly fitted or top-dose-only effect; inactive means flat fitted curve, though single readings scatter.

Tests used:
PC49 = test: qHTS profiling for inhibitors of Plasmodium falciparum proliferation (AID 504749);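 further: 0% = DMSO vehicle and full inhibition = artemisinin control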; conditions: P. falciparum in erythrocytes, SYBR Green DNA, 72 h; series mostly up to 28.7 µM
Method in brief: (§1)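 P. falciparum-infected erythrocytes (0.3% parasitemia, 2.5% hematocrit) incubated with compound 72 h at 37 C, 5% CO2. Parasite DNA detected by SYBR Green after lysis, overnight at room temperature; normalised to 0.29 uM artemisinin and DMSO.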

SC27B = test: as above; conditions: P. falciparum in erythrocytes, SYBR Green DNA, 72 h; series mostly up to 28.7 µM
Method in brief: as §1

TAB109 = test: as above; conditions: P. falciparum in erythrocytes, SYBR Green DNA, 72 h; series mostly up to 28.7 µM
Method in brief: as §1

TAB113 = test: as above; conditions: P. falciparum in erythrocytes, SYBR Green DNA, 72 h; series mostly up to 28.7 µM
Method in brief: as §1

TAB165 = test: as above; conditions: P. falciparum in erythrocytes, SYBR Green DNA, 72 h; series mostly up to 28.7 µM
Method in brief: as §1

W2 = test: as above; conditions: P. falciparum in erythrocytes, SYBR Green DNA, 72 h; series mostly up to 28.7 µM
Method in brief: as §1

CRL-7250 = normal cell line; test: Cytotoxic Profiling of Annotated Libraries Using Quantitative High-Throughput Screening (AID 1296008); conditions: Five cell lines viability, CellTiter-Glo ATP luminescence, 48-72 h; stronger effect = lower value; on max response: on the % scale 0 is the no-effect control and ±100 the full control effect
Method in brief: (§2)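 Cells exposed to compounds for 48 or 72 hr at 37 degrees Celsius. Viability read as ATP-coupled luminescence with CellTiter-Glo after 10 min at room temperature.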

HEK293 = test: as above; conditions: Five cell lines viability, CellTiter-Glo ATP luminescence, 48-72 h; stronger effect = lower value
Method in brief: as §2

HaCat [1] = test: as above; conditions: Five cell lines viability, CellTiter-Glo ATP luminescence, 48-72 h; stronger effect = lower value
Method in brief: as §2

KB-3-1 = test: as above; conditions: Five cell lines viability, CellTiter-Glo ATP luminescence, 48-72 h, stronger effect = lower value
Method in brief: as §2

NIH3T3 [2] = test: as above; conditions: Five cell lines viability, CellTiter-Glo ATP luminescence, 48-72 h; stronger effect = lower value
Method in brief: as §2

HACAT [3] = test: qHTS assay to identify novel small-molecules to repurpose for Merkel cell carcinoma treatment (AID 1296009); conditions: MCC and control cell lines, CellTiter-Glo viability, 72 h; at 44.8 µM (top of the series) unless noted; on activity change, negative = cytotoxicity: on the % scale 0 is the no-effect control and ±100 the full control effect
Method in brief: (§3)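 Cells were treated for 72 hr at 37 degree celsius with compounds in 8- or 11-point dose response. Viability was read by CellTiter-Glo luminescence, normalized to no-cell (cytotoxicity) and DMSO controls.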

MCC-13 = test: as above; conditions: MCC and control cell lines, CellTiter-Glo viability, 72 h; series mostly up to 46 µM
Method in brief: as §3

MCC-26 = test: as above; conditions: MCC and control cell lines, CellTiter-Glo viability, 72 h; series mostly up to 46 µM
Method in brief: as §3

MKL-1 = test: as above; conditions: MCC and control cell lines, CellTiter-Glo viability, 72 h; series mostly up to 46 µM
Method in brief: as §3

MKL-2 = test: as above; conditions: MCC and control cell lines, CellTiter-Glo viability, 72 h; series mostly up to 46 µM
Method in brief: as §3

NIH3T3 [4] = test: as above; conditions: MCC and control cell lines, CellTiter-Glo viability, 72 h; at 44.8 µM (top of the series) unless noted
Method in brief: as §3

UISO = test: as above; conditions: MCC and control cell lines, CellTiter-Glo viability, 72 h; series mostly up to 46 µM
Method in brief: as §3

WaGa = test: as above; conditions: MCC and control cell lines, CellTiter-Glo viability, 72 h; series mostly up to 46 µM
Method in brief: as §3

HEK293T = test: as above; conditions: MCC and control cell lines, CellTiter-Glo viability, 72 h; at 44.8 µM (top of the series) unless noted
Method in brief: as §3
Further: nearly all actives have a fitted effect of over 60% in size.

CC(N)CCCC(C)(C)O (stereo not drawn)
inactive: Potency (PC49) | Potency (SC27B) | Potency (TAB109) | Potency (TAB113) | Potency (TAB165) | Potency (W2) | max response (CRL-7250) -9.12% | max response (HEK293) -17.6% | outcome (HaCat [1]) | max response (KB-3-1) 2.21% | outcome (NIH3T3 [2]) | outcome (HACAT [3]) | outcome (MCC-13) | outcome (MCC-26) | outcome (MKL-1) | outcome (MKL-2) | outcome (NIH3T3 [4]) | outcome (UISO) | outcome (WaGa)

Cc1c(NC(C)C)c(=O)n(-c2ccccc2)n1C
inactive: Potency (PC49) | Potency (SC27B) | Potency (TAB109) | Potency (TAB113) | Potency (TAB165) | Potency (W2) | outcome (CRL-7250) | max response (HEK293) -10.6% | outcome (HaCat [1]) | max response (KB-3-1) 6.84% | outcome (NIH3T3 [2]) | outcome (HACAT [3]) | outcome (MCC-13) | outcome (MCC-26) | outcome (MKL-1) | outcome (MKL-2) | outcome (NIH3T3 [4]) | outcome (UISO) | outcome (WaGa)

CC(=O)N[C@H]1[C@H]([C@H](O)[C@H](O)CO)OC(C(=O)O)=C[C@@H]1N=C(N)N
inactive: max response (CRL-7250) -5.6% | max response (HEK293) 1.78% | outcome (HaCat [1]) | max response (KB-3-1) 6.48% | outcome (NIH3T3 [2]) | outcome (HACAT [3]) | outcome (MCC-13) | outcome (MCC-26) | outcome (MKL-1) | outcome (MKL-2) | outcome (NIH3T3 [4]) | outcome (UISO) | outcome (WaGa)

CC(C)c1cc2c(cc1S(=O)(=O)O)[C@@]1(C)CCC[C@@](C)(C(=O)O)[C@@H]1CC2
inactive: Potency (PC49) | Potency (SC27B) | Potency (TAB109) | Potency (TAB113) | Potency (TAB165) | max response (CRL-7250) -2.14% | max response (HEK293) 0.927% | outcome (HaCat [1]) | max response (KB-3-1) -7.82% | outcome (NIH3T3 [2]) | outcome (HACAT [3]) | outcome (MCC-13) | outcome (MCC-26) | outcome (MKL-1) | outcome (MKL-2) | outcome (NIH3T3 [4]) | outcome (UISO) | outcome (WaGa)

Nc1ncnc2c1ncn2[C@@H]1O[C@H](COP(=O)(O)O)[C@@H](O)[C@H]1O
inactive: Potency (SC27B) | Potency (TAB109) | Potency (TAB113) | Potency (TAB165) | Potency (W2) | outcome (CRL-7250) | outcome (HEK293) | outcome (HaCat [1]) | max response (KB-3-1) -9.67% | max response (NIH3T3 [2]) 4.32% | outcome (HACAT [3]) | outcome (HEK293T) | outcome (MCC-13) | outcome (MCC-26) | outcome (MKL-1) | outcome (MKL-2) | outcome (UISO) | outcome (WaGa)

CC(C)=CCC[C@@](C)(O)[C@H]1CC=C(C)CC1
inactive: max response (CRL-7250) 1.58% | outcome (HEK293) | outcome (HaCat [1]) | max response (KB-3-1) 4.77% | max response (NIH3T3 [2]) -5.4% | outcome (HACAT [3]) | outcome (HEK293T) | outcome (MCC-13) | outcome (MCC-26) | outcome (MKL-1) | outcome (MKL-2) | outcome (UISO) | outcome (WaGa)

CCOC(=O)OC(C)OC(=O)[C@@H]1N2C(=O)[C@@H](NC(=O)[C@H](N)c3ccccc3)[C@H]2SC1(C)C (stereo partly drawn)
inactive: max response (CRL-7250) -4.78% | max response (HEK293) -9.36% | outcome (HaCat [1]) | max response (KB-3-1) -3.71% | outcome (NIH3T3 [2]) | outcome (HACAT [3]) | outcome (MCC-13) | outcome (MCC-26) | outcome (MKL-1) | outcome (MKL-2) | outcome (NIH3T3 [4]) | outcome (UISO) | outcome (WaGa)

c1ccc2[nH]ccc2c1
inactive: Potency (PC49) | Potency (SC27B) | Potency (TAB109) | Potency (TAB113) | Potency (TAB165) | Potency (W2) | max response (CRL-7250) 4.59% | max response (HEK293) -5.55% | outcome (HaCat [1]) | max response (KB-3-1) -2.84% | outcome (NIH3T3 [2]) | outcome (HACAT [3]) | outcome (MCC-13) | outcome (MCC-26) | outcome (MKL-1) | outcome (MKL-2) | outcome (NIH3T3 [4]) | outcome (UISO) | outcome (WaGa)

CC[C@]12CCCN3CCc4c(n(c5ccccc45)[C@@](O)(C(=O)OC)C1)[C@@H]32
inactive: outcome (CRL-7250) | max response (HEK293) 0.673% | outcome (HaCat [1]) | max response (KB-3-1) 3.99% | outcome (NIH3T3 [2]) | outcome (HACAT [3]) | outcome (MCC-13) | outcome (MCC-26) | outcome (MKL-1) | outcome (MKL-2) | outcome (NIH3T3 [4]) | outcome (UISO) | outcome (WaGa)

CC(CSC(=O)c1ccccc1)C(=O)N1C[C@@H](Sc2ccccc2)C[C@H]1C(=O)O (stereo partly drawn)
inactive: Potency (PC49) | Potency (SC27B) | Potency (TAB109) | Potency (TAB113) | Potency (TAB165) | Potency (W2) | max response (CRL-7250) -5.72% | outcome (HEK293) | outcome (HaCat [1]) | max response (KB-3-1) -11.1% | max response (NIH3T3 [2]) -0.681% | outcome (HACAT [3]) inactive [at 17.4 µM] | outcome (HEK293T) inactive [at 17.4 µM] | outcome (MCC-13) | outcome (MCC-26) | outcome (MKL-1) | outcome (MKL-2) | outcome (UISO) | outcome (WaGa)

NC(=O)NC1NC(=O)NC1=O (stereo not drawn)
inactive: outcome (CRL-7250) | max response (HEK293) -3.84% | outcome (HaCat [1]) | max response (KB-3-1) -5.62% | outcome (NIH3T3 [2]) | outcome (HACAT [3]) | outcome (MCC-13) | outcome (MCC-26) | outcome (MKL-1) | outcome (MKL-2) | outcome (NIH3T3 [4]) | outcome (UISO) | outcome (WaGa)

CCN(CC)C(=O)c1cccc(C)c1
inactive: Potency (PC49) | Potency (SC27B) | Potency (TAB109) | Potency (TAB113) | Potency (TAB165) | Potency (W2) | outcome (CRL-7250) | max response (HEK293) 0.224% | outcome (HaCat [1]) | max response (KB-3-1) 13.2% | outcome (NIH3T3 [2]) | outcome (HACAT [3]) | outcome (MCC-13) | outcome (MCC-26) | outcome (MKL-1) | outcome (MKL-2) | outcome (NIH3T3 [4]) | outcome (UISO) | outcome (WaGa)

N[C@@H](Cc1ccc(O)cc1)C(=O)O
inactive: Potency (PC49) | Potency (SC27B) | Potency (TAB109) | Potency (TAB113) | Potency (TAB165) | Potency (W2) | max response (CRL-7250) 1.09% | max response (HEK293) 3.89% | outcome (HaCat [1]) | max response (KB-3-1) -4.34% | outcome (NIH3T3 [2]) | outcome (HACAT [3]) inactive [at 9.27 µM] | activity change, negative = cytotoxicity (MCC-13) 12.1% [at 9.22 µM] | activity change, negative = cytotoxicity (MCC-26) 4.77% [at 9.22 µM] | activity change, negative = cytotoxicity (MKL-1) 3.97% [at 9.22 µM] | activity change, negative = cytotoxicity (MKL-2) -20.6% [at 9.22 µM] | outcome (NIH3T3 [4]) inactive [at 9.27 µM] | activity change, negative = cytotoxicity (UISO) 19.3% [at 9.22 µM] | activity change, negative = cytotoxicity (WaGa) -2.96% [at 9.22 µM]

NC(=O)N[C@@H](CCC(=O)O)C(=O)O
inactive: outcome (CRL-7250) | max response (HEK293) -4.43% | outcome (HaCat [1]) | max response (KB-3-1) -19.7% | outcome (NIH3T3 [2]) | outcome (HACAT [3]) | outcome (MCC-13) | outcome (MCC-26) | outcome (MKL-1) | outcome (MKL-2) | outcome (NIH3T3 [4]) | outcome (UISO) | outcome (WaGa)
